Among all 310,000 compounds or so, about 14,000 (4.5%) showed an effect of 50% or more. The effect is printed as a negative number. What follows is part of a selection rich in strong results, with near analogues and random picks from the rest.
These compounds were tested against human ether-à-go-go-related gene (hERG) potassium channel (human, UniProt Q12809) (assay: primary screen, population patch clamp on CHO cells stably expressing hERG; higher = less effect of the substance).
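Also: peak tail current of the secondary pulse compared with the same well before compound.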

Sequence of human ether-à-go-go-related gene (hERG) potassium channel (Q12809 whole entry, looked up): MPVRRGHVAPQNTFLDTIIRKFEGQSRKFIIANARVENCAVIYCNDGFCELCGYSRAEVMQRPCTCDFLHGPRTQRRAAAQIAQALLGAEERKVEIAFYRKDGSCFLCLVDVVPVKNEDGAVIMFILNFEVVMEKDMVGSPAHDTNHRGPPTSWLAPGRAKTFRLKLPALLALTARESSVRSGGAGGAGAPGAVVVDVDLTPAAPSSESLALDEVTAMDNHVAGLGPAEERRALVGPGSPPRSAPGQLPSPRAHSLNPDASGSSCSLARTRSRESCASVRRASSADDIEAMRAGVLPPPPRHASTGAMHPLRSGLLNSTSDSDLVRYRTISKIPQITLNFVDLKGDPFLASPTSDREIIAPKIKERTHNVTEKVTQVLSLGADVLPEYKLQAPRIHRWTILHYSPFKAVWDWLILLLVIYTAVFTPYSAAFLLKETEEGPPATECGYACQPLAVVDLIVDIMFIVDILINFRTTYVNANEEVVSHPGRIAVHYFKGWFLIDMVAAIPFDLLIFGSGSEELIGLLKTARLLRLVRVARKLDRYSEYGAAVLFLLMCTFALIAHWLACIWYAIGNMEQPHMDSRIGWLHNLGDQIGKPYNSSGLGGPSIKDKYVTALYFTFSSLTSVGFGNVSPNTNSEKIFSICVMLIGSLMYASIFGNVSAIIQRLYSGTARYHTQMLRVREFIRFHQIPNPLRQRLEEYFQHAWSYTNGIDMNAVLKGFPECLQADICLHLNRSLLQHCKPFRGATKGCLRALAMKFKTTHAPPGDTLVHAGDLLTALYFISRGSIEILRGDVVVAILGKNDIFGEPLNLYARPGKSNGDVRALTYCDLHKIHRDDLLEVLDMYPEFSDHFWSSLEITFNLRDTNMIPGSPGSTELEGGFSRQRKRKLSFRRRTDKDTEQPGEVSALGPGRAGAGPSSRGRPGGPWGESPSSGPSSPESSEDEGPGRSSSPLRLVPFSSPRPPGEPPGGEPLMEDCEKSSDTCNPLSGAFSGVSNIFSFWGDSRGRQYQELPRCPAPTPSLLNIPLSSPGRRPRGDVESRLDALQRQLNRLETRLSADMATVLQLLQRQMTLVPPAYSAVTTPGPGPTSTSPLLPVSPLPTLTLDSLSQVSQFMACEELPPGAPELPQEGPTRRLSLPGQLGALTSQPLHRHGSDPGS

SMILES	hERG current change (%, negative = inhibition) at 10uM [%]
O=C(C1CCCN(S(=O)(=O)c2ccc(Br)s2)C1)N1CCN(c2ccccc2)CC1 (stereo not shown)	-63.8
CCC(CC)NC(=O)CCCSc1nc2ccccc2[nH]1	22.3
CCCCC12CN3CCN(CC(C3)/C1=N\NC(=O)c1ccccc1N)C2	-70.8
CCN(C(=O)COC(=O)C1=COCCO1)c1ccccc1	-2.33
O=C(CSc1nnc(-c2ccccc2)c(-c2ccccc2)n1)NCc1ccco1	-55.5
CC(CN1CCOCC1)OC(=O)C(C)(c1ccccc1)c1ccccc1 (stereo not shown)	-8.05
CCOC(=O)CSc1nc(C)cc(C)n1	7.29
COc1c(F)c(F)c(C(=O)Nc2ccc(N3CCN(Cc4ccccc4)CC3)cc2)c(F)c1F	-14.6
CC(=O)N(CN1C(=O)CCC1=O)c1cccc(Cl)c1	-17
Cc1ccc(C(=O)Nc2ccccc2N2CCN(C(=O)C(C)C)CC2)cc1C	-18.7
O=C(COc1ccc([N+](=O)[O-])cc1)NCc1ccncc1	-67.6
Cc1nn(-c2ccccc2)c2[nH]c(=O)c(CNCc3ccc4c(c3)OCO4)cc12	-28.7
NC(=O)[C@@H]1CCCN1Cc1nc(Cc2cccc(C(F)(F)F)c2)no1	8.45
OCCSc1nc2ccccc2n1CCOc1ccccc1	4.02
Cc1cc(/C=N/NC(=O)c2nn(C)cc2Cl)c(C)n1-c1cccc(Br)c1	8.09
COc1ccc(/C=N/NC(=O)c2ccncc2)cc1CN1CCOCC1	3.71
Cc1cc(=O)oc(C)c1C(=O)NCc1ccc(F)cc1	-15.9
CC(C)Oc1cccc(C(=O)NC(=S)Nc2ccccc2)c1	-7.26
O=C(CN1CCN(c2ccccc2)CC1)NCc1ccc(F)cc1	-11
O=C(CCCc1ccccc1)Nc1ccnn1C1CCN(Cc2ccc(CO)o2)CC1	-10.5
CCNc1nc(Oc2ccc(C(=O)OCC)cc2)nc(N2CCOCC2)n1	-6.59
CC(C)CC(=O)Nc1c(C(=O)N2CCN(Cc3ccccc3)CC2)oc2ccccc12	-20.9
COc1ccccc1NC(=O)c1ccc(NC(=O)CN2CCN(C(=O)c3ccco3)CC2)cc1	-72.9
CC1=C2[C@@H]3OC(=O)[C@H](C)C3CC[C@@]2(C)C=CC1=O (stereo partly shown)	27.7
Cc1nnc2c(SC(C)C)nc3ccccc3n12	-77.2
C/C(=N\NC(=O)C(C)Nc1cccc(Cl)c1)c1ccc([N+](=O)[O-])cc1 (stereo not shown)	-50.5
Cl.NCC(c1ccccc1)(c1ccccc1)c1ccccc1	-15.5
O=C1NCCCc2nc(Oc3ccccc3)sc21	0.239

SMILES	hERG current change (%, negative = inhibition) at 10uM [%]
O=C(Nc1ccc(S(=O)(=O)Nc2nccs2)cc1)C1CC(=O)N(c2ccc(Cl)cc2)C1 (stereo not shown)	0.55
COc1ccc(NS(=O)(=O)c2cccc(C(=O)NNC(=O)c3ccc(O)c(Cl)c3)c2)cc1	-0.207
Cc1cc(NC(=O)CCC(=O)N(CC(=O)NCC2CCCO2)c2ccc(C)c(C)c2)no1 (stereo not shown)	8.68
COc1cc(/C=C/c2[nH]c(=O)[nH]c(=O)c2[N+](=O)[O-])cc(OC)c1O	7.26
Cl.O=C(CCN1CCOCC1)c1ccccc1	3.53
CCCN(CC(=O)Nc1ccccc1C)C(=O)c1ccc(N2CCCC2)c([N+](=O)[O-])c1	-41.3
CCn1cnc2cc(NCc3ccc(N(C)C)cc3)ccc21	-8.28
CCC(C)[C@H](NC(=O)N1CCC(Cc2ccccc2)CC1)C(=O)O (stereo partly shown)	15.2
CCN(CC(=O)NCc1ccc(Cl)cc1)C(=O)CSc1ccc(F)cc1	-71.1
O=C(NCCN1CCOCC1)c1cc(-c2ccc(Cl)s2)nc2ccccc12	-5.22
CCOC(=O)c1ccc(NC(=O)Nc2ccon2)cc1	6.02
Cc1cc(C)n(S(=O)(=O)c2cccc([N+](=O)[O-])c2)n1	3.73
COc1ccc(-c2cc(C(F)(F)F)n3nc(C(=O)NCCCn4ccnc4)cc3n2)cc1	-41
Cc1ccc(Cn2nc(C)c(NC(=O)CSc3nc4c(c(C(F)(F)F)n3)CCc3ccccc3-4)c2C)cc1	13.1
O=C(C(Cl)Cl)N1CCN(Cc2ccccc2)CC1	-4.72
c1ccc2nc3c(nc2c1)[nH]c1ccccc13	-15
COc1ccc(CN2CCC(Oc3cc(C(=O)NC4CC4)ccc3OC)CC2)c(O)c1	-77.3
CSc1ccccc1NC(=O)CN1CCN(S(=O)(=O)c2ccccc2[N+](=O)[O-])CC1	-52.2
Cc1cccc(NC(=O)CNC(=O)Cc2ccc(S(=O)(=O)N3CCOCC3)s2)c1C	5.91
CCCNC(=O)c1ccc(N2CCC3(CC2)CC(c2cccc(Br)c2)=NO3)c([N+](=O)[O-])c1	-14.2
CCCc1cc(=O)oc2cc(C)c3c(C)coc3c12	5.51
CC12CCC(C(=O)NCCN3CCCCC3)(CC1=O)C2(C)C (stereo not shown)	-2.12
COCC(=O)Nc1nnc(COc2ccc(Cl)cc2)s1	-0.556
CC12CCC(C(=O)Nc3ccc(Br)cn3)(OC1=O)C2(C)C (stereo not shown)	7.13
COCCN(C(=S)Nc1ccc(C)cc1)C(C)c1cccnc1 (stereo not shown)	-22.9
COc1ccc(OC)c(Nc2nc(-c3ccccc3O)nc3ccccc23)c1	18.7
COCCn1c(=O)[nH]c2cc(C(=O)NCC3CCCO3)ccc2c1=O (stereo not shown)	-7.76
